The entries come from a sample that favours hits as a whole.
mHTT CaM bind – inhibitors of human mutant huntingtin-calmodulin interaction | AlphaScreen His-mHTT/GST-CaM binding, luminescence | P42858 | inhibition, % at 15 µM | actives 3.6% (n = 190,000);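 further: 0% = both proteins with DMSO and 100% = one protein alone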
Pf apPOL block – Pf-apPOL DNA polymerase inhibition; AID 1794808; actives 0.25% (n = 210,000); inhibition, % at 10 µM; Recombinant Pf-apPOL, molecular beacon fluorescence, 1.5 h
* hit, by the source's call; . = no result given; + = active, no number; ! = not active in a repeat. No stated cut-off is given here; in the data, active means inhibition above about 50%; inactive means the rest.

SMILES	mHTT CaM bind	Pf apPOL block
O=S(=O)(c1ccc(F)c(Cl)c1)N1CCC(CN2CCCCCC2)CC1	-1.3	6.6
Clc1ccc(OCCNCC2CCCO2)cc1 (stereo unspecified)	-10.7	.
O=C(C1CCCN(c2nccc3sccc23)C1)N1CCN(c2ccccc2F)CC1 (stereo unspecified)	89.8*	-4.4
O=C(CSc1n[nH]c(-c2ccncc2)n1)c1ccc(O)c(O)c1	83.5*!	-1.1
CCC(C)NC(=O)c1sc2ncn(CC(=O)Nc3cccc(C(F)(F)F)c3)c(=O)c2c1C (stereo unspecified)	99.0*	-0.1
CN1/C(=C\Sc2ccccc2[N+](=O)[O-])C(C)(C)c2ccccc21	76.0*	0.6
Cc1cc(N2CCN(C)CC2)nc2ccc(NC(=O)/C=C/c3ccccc3Cl)cc12	93.0*	3.6
CCc1nnc2c(Oc3ccc(OC)cc3)nc3ccccc3n12	-2.9	3.1
COc1ccc(C=C2Oc3cc(O)ccc3C2=O)c(OC)c1OC	-9.3	3.3
O=C1C(=O)N(Cc2ccc(F)cc2)c2ccccc21	45.0	-0.3
COc1ccc(OC)c(Nc2nc(CC(=O)NCc3ccc4c(c3)OCO4)cs2)c1	15.0	-4.3
Cc1cc(O)c(C(c2cccnc2)c2c(O)cc(C)oc2=O)c(=O)o1	2.8	-0.1
CCN(CC)S(=O)(=O)c1ccc(Nc2nc(SC)nc3c2CCC3)cc1	10.9	0.5
O=C1Nc2ccccc2/C1=N\N1CCN(C2c3ccccc3-c3ccccc32)CC1	+	.
Cc1ccc(-c2ccc(C)cc2[N+](=O)[O-])c([N+](=O)[O-])c1	.	-1.4
Cc1csc(-c2nnc(NC(=O)COc3ccccc3F)o2)c1	16.7	-21.6
O=C(N/C(=C/c1ccc2c(c1)OCO2)C(=O)N1CCOCC1)c1ccccc1Cl	1.0	2.0
Cc1oc2ccn(Cc3ccc(F)cc3)c(=O)c2c1C(=O)N1CCN(C(C)C)CC1	-4.9	-4.5
CCc1ccc(NC(=O)CSc2nc3c(c(=O)n2-c2ccccc2)SCC3)cc1	15.0	2.1
Cc1ccc(-c2csc(/C(C#N)=C/c3ccc(O)cc3)n2)cc1	32.1	-4.6
O=[N+]([O-])/C=C/c1ccc(-c2ccc(Cl)cc2)o1	84.4*	3.6
CC(C)C(=O)N1CCCC(c2ccnc(Nc3ccccc3)n2)C1 (stereo unspecified)	33.5	-4.5
CCN(CC)c1ccc(/C=C2/C(=O)N(c3ccc(C)cc3)N=C2C)cc1	29.0	-0.6
COc1ccc2c(c1)NC1(CCN(C(=O)COc3cccc(C)c3)CC1)c1cccn1-2	84.9*	-8.8
O=[N+]([O-])c1cccnc1N1CCOCC1	-6.0	-8.4
SMILES	mHTT CaM bind	Pf apPOL block
COC(=O)c1cnc2nc(C)ccc2c1Nc1cc(Cl)ccc1C	65.3*	0.0
O=C(Nc1cccc2ncccc12)C(c1ccccc1)n1cccc1 (stereo unspecified)	78.0*	26.0
Cc1ccc(N2C(=O)CC(N3CCN(Cc4ccc5c(c4)OCO5)CC3)C2=O)c(C)c1 (stereo unspecified)	2.5	-11.5
Cc1[nH]c2ccccc2c1SCCNC(=O)COc1ccc(Cl)cc1	84.0*	-9.2
O=C(NCc1ccccn1)C(=O)Nc1cccc(Cl)c1	-0.5	-2.2
Cc1cccc(-n2c(SCc3ccc(Cl)cc3)nc3[nH]ncc3c2=O)c1	79.0*	-16.2
COc1ccc(NS(=O)(=O)c2ccc3[nH]c4c(c3c2)CCCCC4)cc1	57.0*	-2.1
CCOc1cc(C(=O)Nc2ccccc2-c2nc3ccccc3[nH]2)cc(OCC)c1OCC	-14.6	-1.0
CC(C)=CCc1c(O)cc(O)c2c1OC(c1ccccc1)CC2=O (stereo unspecified)	51.0*	-2.0
Cc1cccc(C2=NN(c3ccccc3)[C@H](CO)[C@H]2C)c1	-4.6	-4.3
O=C(Nc1ccc(S(=O)(=O)Nc2ccccc2)cc1)c1ccc([N+](=O)[O-])cc1	-6.6	0.1
O=C(Cc1csc(NC(=O)c2cnccn2)n1)Nc1nc2ccccc2s1	80.5*	30.4
COc1ccc(-c2nc3n(n2)C(c2ccc(Cl)cc2)C2=C(CCCC2=O)N3)cc1OC (stereo unspecified)	8.7	-0.2
CC(CC(=O)N1CCN(Cc2ccccc2)CC1)c1ccccc1 (stereo unspecified)	4.6	-6.9
CC(=O)N1CCc2sc(S(=O)(=O)Nc3ccc(C)c(F)c3)cc2C1	-0.5	-3.0
Cc1ccccc1CNC(=O)C1CCN(c2cncnc2N2CCCCC2)CC1	14.6	1.3
Cc1nnc2c(NC(=O)c3ccccn3)cccn12	31.3	-15.9

Screens from PubChem.
